Compound activity (PubChem)
PABP FP inh: PABP poly(A) RNA binding inhibitors, primary screen, biochemical, fluorescence polarization, uHTS | actives 1% (n = 290,000) | inhibition, % at 35 µM;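 further: calls also rest on retests at 20 µM and on dose response follow-up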
Efflux pump inh: inhibitors of Candida efflux pumps in yeast, primary screen, S. cerevisiae, Nile Red, multiplex; S. cerevisiae Candida pump triplex; inhibition, % at 10 µM; actives 0.44% (n = 330,000); AID 485275, 2010;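 active means plate passing quality check with inhibition over a set limit, or well fluorescence over plate mean plus 4 SD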;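 further: Nile Red retained in pooled yeast measured as flow cytometry median fluorescence; higher means more Nile Red kept so more efflux inhibition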
eIF4H FP inh: human eIF4H binding inhibitors, primary screen, translation initiation inhibitor project, biochemical, uHTS, fluorescence polarization. Eukaryotic translation initiation factor 4H (Homo sapiens), Q15056. eIF4H fluorescence polarization binding assay. inhibition, % at 35 µM. actives 0.94% (n = 290,000). AID 2012, 2009;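 further: calls also rest on retests at 20 µM and on dose response follow-up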
PABP1 MLLE inh: inhibitors of PABP1 MLLE–PAM2 peptide binding, primary screen, biochemical, fluorescence polarization, FITC-PAM2, GST-MLLE; Polyadenylate-binding protein 1 (Homo sapiens), P11940; inhibition, % at 20 µM; actives 0.36% (n = 360,000); in the data active means inhibition above about 35%, passing the limit was not always enough
ALR inh: inhibitors of human ALR sulfhydryl oxidase, primary screen, biochemical, H2O2 detection, HRP-luminol luminescence, single point | purified ALR, DTT oxidation | actives 3.8% (n = 290,000) | FAD-linked sulfhydryl oxidase ALR (Homo sapiens), P55789 | inhibition, % (concentration not given with the values);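 active means mean replicate inhibition above about 79%, with every replicate also reaching it, limit read from the data; inconclusive means only one of the two criteria met; inactive means mean below limit and not every replicate reaching it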
Target sequence (P55789 whole entry, looked up): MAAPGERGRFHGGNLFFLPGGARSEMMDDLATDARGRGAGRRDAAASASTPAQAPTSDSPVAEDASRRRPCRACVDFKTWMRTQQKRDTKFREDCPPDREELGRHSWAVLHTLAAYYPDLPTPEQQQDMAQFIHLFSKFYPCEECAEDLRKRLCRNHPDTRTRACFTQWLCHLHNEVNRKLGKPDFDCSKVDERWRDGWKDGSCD
SUMO HTRF inh: inhibitors of in vitro SUMOylation cascade, primary screen, biochemical, HTRF, uHTS | actives 0.36% (n = 290,000) | HTRF SUMOylation assay, SAE1/SAE2 + UBC9 | AID 2006, 2009 | SUMO-conjugating enzyme UBC9 (Homo sapiens), P63279 | inhibition, % at 35 µM; in the data active means inhibition above about 50%, passing the limit was not always enough; inconclusive means no clear call, values can overlap the other calls
Target sequence (P63279 whole entry, looked up): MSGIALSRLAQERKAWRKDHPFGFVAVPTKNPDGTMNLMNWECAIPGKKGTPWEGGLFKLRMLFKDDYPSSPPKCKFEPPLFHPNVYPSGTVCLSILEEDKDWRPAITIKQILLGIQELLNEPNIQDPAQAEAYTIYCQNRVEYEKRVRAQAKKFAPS
Of the large screens only hits and unclear results are named; the others gave an inactive call. This is a sample that favours compounds with a hit; in the whole collection about 4.7% have one here. Unless noted, how the calls were made is not given here.

Cc1ccccc1OCCC(=O)NNC(=O)COc1cccc(F)c1	none (no result: PABP FP inh, eIF4H FP inh, SUMO HTRF inh)
Nc1nc(-c2ccco2)cs1	PABP FP inh 66, eIF4H FP inh 79
Cc1ccc(C(=O)CSc2nnc(-c3ccncc3)n2C)cc1	none
Cn1cnnc1SCCNS(=O)(=O)c1cccc([N+](=O)[O-])c1	none
O=Cc1ccc(OC(=O)c2cc(Cl)nc3ccccc23)cc1	PABP1 MLLE inh 36
CC(C)(C)c1nnc2sc(SCC(=O)c3ccccc3)nn2c1=O	ALR inh 98
CCOC(=O)Cc1cc(=O)n2[nH]cc(-c3ccc(Cl)cc3)c2n1	ALR inh 99
S=c1[nH]ncn1/N=C/c1ccccn1	ALR inh 92.2
O=C1N=c2ccccc2=C1c1c(O)n(-c2cccc(F)c2)[nH]c1=O	PABP1 MLLE inh 37.8
O=C(Oc1cccc(/C=N/Nc2nc(Nc3ccccc3)nc(N3CCOCC3)n2)c1)c1ccco1	none
c1coc(-c2nc(-c3ccco3)c(-c3ccco3)nc2-c2ccco2)c1	PABP FP inh 94, eIF4H FP inh 85, SUMO HTRF inh inconclusive
CN(C=[N+](C)C)c1cccc2c1C(=O)c1ccccc1C2=O	eIF4H FP inh inconclusive, PABP1 MLLE inh 86
COc1cc(-c2nc3ccc(C)cn3c2Nc2ccc3c(c2)OCCO3)ccc1O	ALR inh 91.1
Cn1c(N/N=C/c2ccccc2)nc2sc3c(c2c1=O)CCC3	ALR inh 92
CCn1c2ccccc2c2cc(/C=N/NC(=O)c3ccccc3)ccc21	none
CCOc1cc(/C=C2\SC(=S)N(C(C(=O)O)c3ccccc3)C2=O)ccc1O (stereo not given)	ALR inh 100
Cc1ccc(SCCN2CCC(O)CCC2=O)cc1 (stereo not given)	none
O=C(NCCO)Nc1ccc2nsnc2c1	none
COC(=O)Nc1ccc2c(c1)ncn2C1CCCCC1	none
Cc1cccc(C(=O)OCC(=O)NCCN2C(=O)CSC2=O)c1[N+](=O)[O-]	none (no result: PABP FP inh, eIF4H FP inh, SUMO HTRF inh)
COc1ccc(CNC(=O)CS(=O)Cc2nc(-c3ccccc3C)oc2C)cc1 (stereo not given)	ALR inh 99.2
O=C(NCc1ccco1)c1ccc(COc2cccc3ccccc23)cc1	none (no result: ALR inh)
COc1ccc(/C=C(\C#N)C(=O)NCc2cccnc2)cc1OC	none
COc1ccc(Br)cc1/C=N/NC(=O)CNC(=O)C1COc2ccccc2O1 (stereo not given)	none
COc1ccc(NC(=O)CSC2CC(=O)N(c3ccc4c(c3)OCCO4)C2=O)cc1 (stereo not given)	ALR inh 98.5
Oc1c(C(c2ccccc2)N2CCCCC2)sc2ncnn12 (stereo not given)	none
Cc1c(NC(=S)N/N=C/c2cccc(O)c2)c(=O)n(-c2ccccc2)n1C	ALR inh inconclusive
CCOC(=O)CSc1nc(C(C)(C)C)nc2ccccc12	none
COC(=O)c1ccc(NC(=O)CSc2nncn2-c2ccccn2)cc1	ALR inh 99
OCC1OC(n2cnc3c(=S)nc[nH]c32)CC1O (stereo not given)	none (no result: PABP FP inh, Efflux pump inh, eIF4H FP inh, ALR inh, SUMO HTRF inh)
Cc1ccc(C)c(-c2nc3cc(N)ccc3o2)c1	ALR inh 99
CCOC(=O)C(=NC1CCS(=O)(=O)C1)NNc1ccc(Br)cc1 (stereo not given)	ALR inh 99.3
COCCn1c(SCC(=O)Nc2ccc(F)cc2)nc2c([nH]c3ccccc32)c1=O	none
C=CCc1c(C)nc(SCC(N)=O)[nH]c1=O	none
NC(=O)c1ccc(-n2nnnc2SCC(=O)c2ccc(O)c(O)c2)cc1	ALR inh 96
Cc1ccc(C2/C=C\CC(NC(=O)OCC3c4ccccc4-c4ccccc43)CC(=O)N2Cc2ccccc2)cc1 (stereo not given)	none (no result: PABP FP inh, eIF4H FP inh, ALR inh, SUMO HTRF inh)
Cc1ccc(-n2c(-c3ccco3)n[nH]c2=S)cc1	ALR inh 88
Cc1cc(N(C)C)ccc1N=Nc1ccc2ncccc2c1	ALR inh 94
COc1cc(S(=O)(=O)Nc2cccc3cn[nH]c23)c(OC)cc1Cl	none
CC1CC(C)(C)NC(=S)N1CCCC(=O)N1CCN(c2ccccc2F)CC1 (stereo not given)	none
COC(=O)[C@@]1(Cc2ccccc2)[C@H]2C(=O)N(Cc3ccccc3)C(=O)[C@H]2[C@H]2CN=C(SCC(=O)c3ccccc3)N21	none (no result: PABP FP inh, eIF4H FP inh, ALR inh, SUMO HTRF inh)
O=C(c1ccc2[nH]ccc2c1)N1CCCC(Nc2ccccc2)C1 (stereo not given)	ALR inh 99
COc1ccc(C(=S)N2CCC(C(N)=O)CC2)cc1Br	PABP1 MLLE inh 42
COc1ccc(N2CCN(C(=O)CCNS(=O)(=O)c3cccs3)CC2)cc1	ALR inh 94
OCCC1CN(CC2CCCCC2)CCN1C1CCCC1 (stereo not given)	none
CC(NC(=O)COc1ccccc1)C(c1ccccc1)N1CCN(C)CC1 (stereo not given)	ALR inh 98
O=C(CN1CCOc2ccccc21)NCc1cccs1	ALR inh 99
N=c1c(C(=O)NCc2ccc(F)cc2)cc2c(=O)n3ccccc3nc2n1CC1CCCO1 (stereo not given)	none
COCCCNc1nc2ccccc2nc1NS(=O)(=O)c1cc(Cl)ccc1Cl	none
Cc1ccc(CN2CCSc3ccc(C(=O)NCC4CCCO4)cc32)cc1 (stereo not given)	ALR inh 86.7
CCN(CC)S(=O)(=O)c1cccc(C(=O)N/N=C2\CC(=O)CC(C)(C)C2)c1	none
O=S(=O)(Nc1ccccc1)c1cccc2nsnc12	eIF4H FP inh 71
Cc1ccc(OC(=O)COc2ccccc2C)c(-n2nc3ccccc3n2)c1	PABP1 MLLE inh 53.4, ALR inh 96.3
C[C@@H]1CN([C@H](C)CO)C(=O)CCCn2nncc2CO[C@H]1CN(C)Cc1ccc(Cl)c(Cl)c1	none (no result: PABP FP inh, Efflux pump inh, eIF4H FP inh, ALR inh, SUMO HTRF inh)
Cc1nn(C2CCS(=O)(=O)C2)c2nc(C3CC3)cc(C(=O)Nc3ccc(C(N)=O)cc3)c12 (stereo not given)	none (no result: PABP FP inh, Efflux pump inh, eIF4H FP inh, ALR inh, SUMO HTRF inh)
O=C(CN1CCOc2ccccc21)NCc1ccc(F)cc1	ALR inh 98
O=C(O)c1ccccc1C(=O)Nc1ccc(-n2nc(C(F)(F)F)cc2C(F)(F)F)cc1	none
C=C[C@@H]1c2cc(C)ccc2N(S(=O)(=O)c2ccc(C)cc2)[C@H](c2ccccc2C(F)(F)F)C1(C#N)C#N	none (no result: PABP FP inh, eIF4H FP inh, SUMO HTRF inh)
Cc1ccc(C(=O)N[C@H](C(=O)Nc2cccc(S(=O)(=O)N3CCOCC3)c2)C(C)C)cc1	none (no result: PABP FP inh, Efflux pump inh, eIF4H FP inh, ALR inh, SUMO HTRF inh)
O=S(=O)(Nc1ccc(O)c(Sc2nc3ccccc3s2)c1)c1ccc(F)cc1	ALR inh inconclusive
